# The campaign covered roughly 310,000 compounds. About 14,000 (4.5%) showed an effect of 50% or more. The effect is printed as a negative number. The sample as a whole holds a higher share of strong results than the screen did.
# Target: human ether-à-go-go-related gene (hERG) potassium channel (human, UniProt Q12809)
# Test: primary screen, population patch clamp on CHO cells stably expressing hERG; higher = less effect of the substance
# 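Also: peak tail current of the secondary pulse compared with the same well before compound.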
# Chain of human ether-à-go-go-related gene (hERG) potassium channel (Q12809 whole entry, looked up): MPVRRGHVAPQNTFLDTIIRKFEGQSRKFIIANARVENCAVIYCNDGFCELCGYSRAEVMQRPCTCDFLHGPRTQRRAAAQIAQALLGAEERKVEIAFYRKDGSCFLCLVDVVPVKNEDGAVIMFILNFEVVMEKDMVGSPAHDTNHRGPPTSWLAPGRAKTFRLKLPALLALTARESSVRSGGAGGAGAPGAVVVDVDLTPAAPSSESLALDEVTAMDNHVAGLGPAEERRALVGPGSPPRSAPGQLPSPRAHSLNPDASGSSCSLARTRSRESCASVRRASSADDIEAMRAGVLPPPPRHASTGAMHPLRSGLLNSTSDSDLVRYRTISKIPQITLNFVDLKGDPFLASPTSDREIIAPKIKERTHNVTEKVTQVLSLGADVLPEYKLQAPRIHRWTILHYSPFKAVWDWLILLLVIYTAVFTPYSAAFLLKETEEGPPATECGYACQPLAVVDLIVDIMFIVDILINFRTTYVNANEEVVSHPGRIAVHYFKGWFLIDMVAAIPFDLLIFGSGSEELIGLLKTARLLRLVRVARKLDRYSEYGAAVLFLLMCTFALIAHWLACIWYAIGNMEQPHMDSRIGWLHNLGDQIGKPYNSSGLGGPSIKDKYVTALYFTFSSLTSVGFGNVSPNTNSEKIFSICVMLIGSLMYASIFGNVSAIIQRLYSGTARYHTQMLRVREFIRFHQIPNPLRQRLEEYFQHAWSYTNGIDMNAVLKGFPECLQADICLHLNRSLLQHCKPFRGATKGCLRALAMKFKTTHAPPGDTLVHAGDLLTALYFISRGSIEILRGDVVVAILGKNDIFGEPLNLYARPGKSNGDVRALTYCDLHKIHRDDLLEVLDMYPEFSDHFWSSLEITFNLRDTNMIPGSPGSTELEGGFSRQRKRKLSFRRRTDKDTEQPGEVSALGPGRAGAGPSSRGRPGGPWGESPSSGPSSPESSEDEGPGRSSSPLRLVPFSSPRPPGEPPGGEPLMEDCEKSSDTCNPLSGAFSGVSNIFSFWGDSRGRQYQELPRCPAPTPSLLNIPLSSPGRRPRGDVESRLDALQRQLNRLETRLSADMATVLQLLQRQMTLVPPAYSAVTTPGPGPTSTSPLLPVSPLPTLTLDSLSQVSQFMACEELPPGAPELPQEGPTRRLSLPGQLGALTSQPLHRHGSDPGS
row,Compound,"hERG current change (%, negative = inhibition) at 10uM"
1,Cc1ccc(CCNC(=O)c2ccc3nc4ccc(Cl)cc4c(=O)n3c2)cc1,20.4%
2,CCn1cc(C(=O)NCC(OC)OC)c(=O)c2cc(S(=O)(=O)N(C)C3CCCCC3)ccc21,-44.2%
3,Cc1ccc(OCC(=O)Nc2ccc(C)c(S(=O)(=O)N3CCCCC3)c2)c([N+](=O)[O-])n1,-45.4%
4,C/C(CC(=O)Nc1ccc2c(c1)OCCO2)=N\NC(=O)Cc1ccc(Cl)cc1,11.2%
5,COc1ccc(CC(=O)N(C)Cc2cccc(OC)c2OC)cc1S(=O)(=O)N1CCOCC1,-5.58%
6,Cc1ccc(/C=C2\OC(=O)c3ccccc32)cc1,14.9%
7,CCOC(=O)N1CCN(Cc2nc3ccc([N+](=O)[O-])cc3c(=O)n2-c2cccc(OC)c2)CC1,-39.8%
8,COc1ccc(Nc2nc(N)nc(CN3CCOCC3)n2)cc1,-5.46%
9,COc1ccc(NC(=O)C2CCCN(c3ncccn3)C2)cc1 (stereo not drawn),3.4%
10,CC(C)CCn1c(CN(C)Cc2ccccc2)nc2c1c(=O)n(C)c(=O)n2C,-43.9%
11,COC(=O)C1=C(C(=O)OC)[C@@H]2N(Cc3ccccc3)c3ccccc3[C@@]23C[C@@H](C(=O)OC)N(C(=O)NC2CCCCC2)C3=N1,-12.1%
12,COc1ccc(C2/C(=C(\O)c3ccc4c(c3)OCCO4)C(=O)C(=O)N2CCCN(C)C)cc1 (stereo not drawn),17%
13,Clc1ccccc1Cc1noc(CN2CCCCC2CCc2ccccn2)n1 (stereo not drawn),-29.4%
14,CCOc1ccc(-n2c(N)c(C(=O)N3CCN(C)CC3)sc2=S)cc1,-51%
15,CC(C)Cc1ccc(CN2CCCC(NC(=O)CCN3CCCCC3=O)C2)cc1 (stereo not drawn),-45.3%
16,Cc1cccc(NC(=O)Nc2ccc(Cl)c(Cl)c2)n1,9.38%
17,CC(=O)N1CCN(C2=NC(=O)/C(=C\c3cccs3)S2)CC1,-37.1%
18,Cc1nc2scc(C)n2c(=O)c1S(=O)(=O)N1CCN(c2ccc([N+](=O)[O-])cc2)CC1,-12%
19,CC1CCN(C2CC(=O)N(c3ccc(Br)cc3Br)C2=O)CC1 (stereo not drawn),2.17%
20,CCOc1ccc(CCNC(=O)COC(=O)c2cccnc2OCC)cc1OCC,-1.87%
21,COc1ccc(C(C)=O)cc1CSc1nc2cc(C(=O)O)ccc2c(=O)n1Cc1ccccc1,12.7%
22,O=C(COC(=O)C1CCN(S(=O)(=O)c2cccs2)CC1)c1ccccc1,20.6%
23,CCOc1ccc(CN(C)C(=O)Cc2c[nH]c3ccccc23)cc1,12%
24,O=C1CN(C(=O)c2ccccc2F)C(c2ccc(F)cc2)c2cc(Br)ccc2N1 (stereo not drawn),-23%
25,O=C(CN1C(=O)S/C(=C\c2cccc(Cl)c2)C1=O)NC1C=CS(=O)(=O)C1 (stereo not drawn),18.1%
26,CCOC(=O)CC1CCCCN1Cc1nc(-c2ccc(F)c(OC)c2)oc1C (stereo not drawn),-65.5%
27,C#CC[N+](CC)(CC)CC#Cc1ccccc1.[Br-],9.22%

row,Compound,"hERG current change (%, negative = inhibition) at 10uM"
1,N=C1C(c2nc3ccccc3[nH]2)=C(O)CN1NC(=O)c1c[nH]c2ccccc12,17%
2,COc1cccc(CCNC(=O)C2CCCN(c3ncnc4c3nc3n4CCCCC3)C2)c1OC (stereo not drawn),-74.7%
3,O=C(NC1CCCC1)C(c1cccnc1)N(CCc1ccccc1)C(=O)c1ccco1 (stereo not drawn),-69%
4,CCOC(=O)N1CCC(N2Cc3cccc(C(=O)N4CCN(c5cccc(C)c5C)CC4)c3C2=O)CC1,-36.7%
5,CCCOc1ccc(CSC2=NCCN2)cc1[N+](=O)[O-],-66.7%
6,OC(COc1ccc(OCC(O)CN2CCN(Cc3ccccc3)CC2)cc1)CN1CCN(Cc2ccccc2)CC1 (stereo not drawn),5.65%
7,COc1ccc(NC(=O)CN(C)C(=O)c2c(-c3c(F)cccc3Cl)noc2C)cc1,-16.2%
8,CC(C)[C@H](NC(=O)NCCc1ccc(Cl)cc1)C(=O)O,5.9%
9,Cc1cccc(NS(=O)(=O)c2cccc(C(=O)N3CCCCCC3)c2)c1,-3.09%
10,Cn1c(CCC(=O)OCC(=O)Nc2ccc(Oc3ccccc3)cc2)nc(=O)c2ccccc21,-53.3%
11,CC(=O)Nc1ccc(C(=O)N/C(=C/c2ccccc2)C(=O)N2CCCCC2)cc1,4.57%
12,Cc1nnc(NNS(=O)(=O)c2ccc(Cl)cc2)[nH]c1=O,-17.3%
13,O=C(Nc1cccnc1)c1sc(Nc2ccccc2F)nc1-c1ccccc1,20.5%
14,O=C(O)CCN1c2ccccc2Sc2ccccc21,16.5%
15,N#Cc1ccsc1NC(=O)CN1CCN(Cc2ccccc2)CC1,-66.4%
16,Cc1ccc(CNC(=O)C23CN(Cc4ccccc4)CC2C(c2ccc([N+](=O)[O-])cc2)=NO3)cc1 (stereo not drawn),-43.7%
17,O=c1[nH]c(CN2CCN(S(=O)(=O)/C=C/c3ccccc3)CC2)nc2ccccc12,-66.5%
18,Nc1nc(CN2CCN(c3ccccc3)CC2)nc(Nc2ccc(Cl)cc2)n1,-76%
19,O=C(Nc1ccccc1)/C(=C/c1cccc(Br)c1)NC(=O)c1ccco1,5.35%
20,CCOC(=O)c1ncn2c1[C@@H]1CCNC1C(=O)c1cc(OC)ccc1-2 (stereo partly drawn),-68.4%
21,Cc1ccc(SCc2nc(N)nc(Nc3ccccc3C)n2)cc1C,1.31%
22,CCOC(=O)c1cc(-c2ccc(N3CCOCC3)cc2)nn1-c1ccccc1,-48.9%
23,O=C1CN(C(=O)COC(=O)CNC(=O)c2ccc(Cl)cc2)c2ccccc2N1,-6.75%
24,COC(=O)C(O)(c1ccc(NC(=O)c2ccco2)c(OC)c1)C(F)(F)F (stereo not drawn),-6.24%
25,Cc1nnc(SCC(=O)Nc2ccc([N+](=O)[O-])cc2)n1CC1CCCO1 (stereo not drawn),-55.5%
26,COC(=O)c1sc(S(=O)(=O)Nc2ccc(Br)cc2)c(C(=O)OC)c1C,2.75%
27,CCOC(=O)c1c(-c2ccccc2)csc1NC(=O)c1ccc(S(=O)(=O)N2CCOCC2)cc1,9.29%
